In the library only some 31% were active in any assay of this set; here they are far more common.
PLAP act: human PLAP activation. P05187. purified PLAP enzyme, luminescent substrate read-out; active compounds read high. activation fold at 20 µM. hit rate 1.2% among 96,000; in the data active means activation fold above about 2
CYP2C19 inh: human CYP2C19 inhibition. P33261. CYP2C19 Supersomes, luciferin-H EGE luminescence, 30 min. inhibition, % at 5 µM. hit rate 21% among 96,000. AID 778;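 active means CYP2C19 inhibition above a set limit at 5 µM in the primary screen, cut at about 50% in these data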;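 further: plate controls were negative control wells for no effect and 2.5 mM tranylcypromine positive control for full effect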
Target sequence (P33261 whole entry, looked up): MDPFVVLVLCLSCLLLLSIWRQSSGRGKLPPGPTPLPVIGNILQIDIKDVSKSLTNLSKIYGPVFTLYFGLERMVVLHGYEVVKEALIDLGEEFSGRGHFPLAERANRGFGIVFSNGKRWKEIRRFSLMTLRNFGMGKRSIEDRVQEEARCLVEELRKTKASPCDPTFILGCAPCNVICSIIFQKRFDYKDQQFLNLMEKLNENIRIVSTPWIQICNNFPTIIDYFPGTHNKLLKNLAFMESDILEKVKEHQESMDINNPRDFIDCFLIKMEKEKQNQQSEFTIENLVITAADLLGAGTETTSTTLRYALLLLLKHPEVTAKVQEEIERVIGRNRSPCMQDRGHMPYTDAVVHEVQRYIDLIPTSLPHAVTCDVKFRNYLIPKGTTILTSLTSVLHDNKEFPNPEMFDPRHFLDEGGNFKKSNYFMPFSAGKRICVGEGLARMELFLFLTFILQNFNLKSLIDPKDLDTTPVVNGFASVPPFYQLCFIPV
CYP2C19 act: increases human CYP2C19 enzyme activity; P33261; recombinant CYP2C19, luciferin-H EGE luminescence; active compounds read high; 0 = fully inhibited enzyme, 1 = untreated enzyme; activation factor at 5 µM; 96,000 tested, under 10 active; AID 1025;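 active means activation factor of at least 2 at 5 µM in the primary screen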;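 further: 0 = wells with 2.5 mM tranylcypromine and 1 = vehicle-only wells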
CYP2C9 activ: CYP2C9 (human) activation. P11712. recombinant CYP2C9, luciferin-H conversion, luminescence; active compounds read high; factor 1 = untreated enzyme, 0 = blocked. activation factor at 5 µM. hit rate 1.4% among 96,000. AID 1024;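 active means activation factor of 2 or more for CYP2C9 at a 5 µM dose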;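 further: 0 = sulfaphenazole-blocked wells and 1 = vehicle-only wells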
CYP2C9 inh: human CYP2C9 inhibition; P11712; CYP2C9 Supersomes, luciferin-H conversion, luminescence; inhibition, % at 5 µM; hit rate 20% among 96,000; AID 777;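 active means blocking of liver enzyme CYP2C9 beyond about 50% at 5 µM, limit read from the data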
An asterisk follows results filed as active.

SMILES	PLAP act	CYP2C19 inh	CYP2C19 act	CYP2C9 activ	CYP2C9 inh
CCS(=O)(=O)N1CCC(C(=O)NCC2CCCO2)CC1 (stereo not given)	1.1	-11	1.1	1.1	-14
Cc1ccc(C)c2c1sc(=NC(=O)CN1C(=O)CCC1=O)n2C	1.2	-25	1.3	1.3	-27
O=C(NC1CCCC1)C1CCCN(S(=O)(=O)c2cnc[nH]2)C1 (stereo not given)	0.9	49	0.5	0.8	24
CC1CN(CCC(=O)Nc2ccc3c(c2)CCC3)CC(C)O1 (stereo not given)	1.3	52*	0.5	0.9	8
CCCS(=O)(=O)NCCc1cc2ccc(OC)cc2[nH]c1=O	1.1	-7	1.1	1.1	-7
O=C(CC1=NC2(CCCC2)Cc2ccccc21)N1CCOCC1	1.2	18	0.8	0.8	19
CCOc1ccccc1/C=c1\sc2ncnn2c1=O	1.2	0	1	2.2*	-123
O=C(COC(=O)CCc1ccc(S(=O)(=O)N2CCCCC2)cc1)Nc1ccc2c(c1)OCO2	0.8	43	0.6	0.2	76*
FC(F)Oc1ccc(NC(=S)NN2CCOCC2)cc1	0.9	34	0.7	1	-1
O=C(CSc1cccc[n+]1[O-])c1cc2ccccc2o1	1.4	7	0.9	1.1	-5
COc1cccc(S(=O)(=O)Nc2ccc3sc(C)nc3c2)c1	1.3	100*	0	0.1	95*
Cc1cccc(N(CC(=O)NC2CCCC2)C(=O)c2cc3cc4cccc(C)c4nc3s2)c1C	1.4	34	0.7	0.1	90*
CS(=O)(=O)c1nc(-c2ccc(Br)cc2)cc(-c2ccccc2)c1C#N	0.9	57*	0.4	0.3	73*
CCOC(=O)c1c(NC(=O)c2ccccc2C)sc2c1CC(C)(C)OC2	1.8	47	0.5	0.2	77*
COc1cccc(CN2CCN(C(=O)c3cccs3)CC2)c1OC	1.1	50	0.5	0.8	16
COc1cccc(-n2ccnc2SCC(=O)Nc2ccccc2)c1	0.9	80*	0.2	0.5	47
Cc1ccc2nc3sc(-c4nnc(-c5ccccc5[N+](=O)[O-])o4)c(N)c3cc2c1	1.1	14	0.9	1	1
Cn1c(=O)c2c(nc(Sc3nc4ccccc4n3CC(=O)N3CCCCC3)n2C)n(C)c1=O	1.8	10	0.9	0.6	36
CCCCCc1nnc(NC(=O)C(=O)OCC)s1	1.1	-14	1.1	0.9	14
Cc1ccnc(NC(=O)c2cccc(NS(=O)(=O)c3ccccc3C)c2)c1	1.4	52*	0.5	0.7	33
C/C(=N/Oc1nc(C)cc(C)n1)c1ccc(F)cc1	1	15	0.9	1	4
Cc1ccc(NC(=S)NCCC(c2ccccc2)c2ccccc2)c(C)c1	1.4	61*	0.4	0.4	59*
Cc1ccc(S(=O)(=O)N2CCCCC2)cc1C(=O)Nc1ccc(N2CCOCC2)cc1	1	8	0.9	1	5
C=CC[n+]1c(-c2ccc(OC)c(OC)c2)csc1NNC(=O)Nc1ccccc1	0.9	12	0.9	0.8	20
Cc1cc(N2CCN(c3ccccc3)CC2)n2c(n1)nc1ccccc12	1.3	50	0.5	0.3	67*
SMILES	PLAP act	CYP2C19 inh	CYP2C19 act	CYP2C9 activ	CYP2C9 inh
COc1cc(C=O)ccc1OCCCOc1ccccc1C(=O)O	1.1	26	0.7	0.9	9
COc1ccccc1NC(=O)c1nnn(CC(=O)Nc2cccc(SC)c2)c1N	1.2	2	1	1.5	-53
CCOc1ccccc1-c1nc(-c2ccc(NC(=O)Cc3ccccc3OC)cc2)no1	1.4	52*	0.5	2*	-104
O=C(CSc1nnc(-c2cnccn2)n1Cc1ccco1)c1ccc(Cl)cc1	0.8	27	0.7	0.4	59*
CCCCCCN1N=C(C)C(C(=O)c2ccc(Cl)cc2)C1=O (stereo not given)	1.1	1	1	0.4	60*
O=C(Nc1ccc2ccccc2c1)c1onc2c1CCCC2	1.1	-10	1.1	1.2	-15
CC(C)CC(C(=O)Nc1ccc2c(c1)OCCO2)N1C(=O)c2ccccc2C1=O (stereo not given)	0.9	-12	1.1	1	4
N#Cc1cc2c(nc1SCC(=O)N1CCCCC1)CCCC2	1.2	-9	1.1	0.5	47
CCCC(=O)Nc1ccccc1NC(=O)c1cc(OC)c(OC)c(OC)c1	1.1	1	1	0.3	71*
O=C(CSc1nnc(-c2cc3ccccc3cc2O)n1Cc1ccco1)N1CCc2ccccc2C1	1.6	57*	0.4	0.2	81*
CCOc1ccc(NC(=O)N2CCC(n3c(=O)[nH]c4ccccc43)CC2)cc1	1.6	28	0.7	0.3	66*
Cc1cc([N+](=O)[O-])cnc1NC(C)c1ccccc1 (stereo not given)	1	65*	0.4	0.5	50
N=c1c(C(=O)NCc2ccco2)cc2c(=O)n3ccccc3nc2n1Cc1ccccc1	1.4	34	0.7	0.5	46
CCCCn1c(-c2cc(Cl)ccc2OC)n[nH]c1=S	1.6	72*	0.3	0.7	29
CN(Cc1ccccc1)C(=O)CCS(=O)(=O)c1ccc2c(c1)n(C)c(=O)c(=O)n2C	0.9	4	1	0.9	5
OC1C[N+]2(CCCCC2)C1	0.8	-10	1.1	1	-4
Cc1cc(NC(=O)COC(=O)C2CCCN2C(=O)c2cccs2)no1 (stereo not given)	1.3	-12	1.1	1	1
N#CC1=C2SCN(Cc3ccccc3)CN2C(=O)CC1c1ccccc1F (stereo not given)	1.3	42	0.6	0.4	65*
O=C(CCC1CCCC1)N1CCN(C(=O)c2cccnc2)CC1	1.3	70*	0.3	1	1
Cc1onc(-c2ccccc2Cl)c1-c1nc(-c2ccccn2)no1	1	32	0.7	0	97*
COc1ccc(-n2c(Cc3cccn3C)nnc2SCC(=O)Nc2ccccc2)cc1	1.4	25	0.8	0.2	80*
COc1ccccc1OCc1nnc(SCC(=O)N2CCCCC2)n1-c1ccccc1	1.6	71*	0.3	0.9	7
Cn1ncc(C#N)c1NC(=O)C1CC(c2c(F)cccc2Cl)=NO1 (stereo not given)	1.1	77*	0.2	0.3	72*
Cc1ccc(N(C(C)C(=O)Nc2ccc3c(c2)OCO3)S(C)(=O)=O)cc1 (stereo not given)	1.1	67*	0.3	0.6	43
Fc1ccccc1CSc1nnc(Cn2cnc3ccccc32)n1-c1ccccc1	1.8	83*	0.2	0.7	32
COC(=O)Cc1cn(-c2ncc(C(F)(F)F)cc2Cl)c2ccccc12	1.4	74*	0.3	0.3	71*
COC(=O)c1[nH]c2cc(OC)ccc2c1NC(=O)c1nonc1C	0.9	-2	1	0.9	14
CC(=O)Nc1cc2c(cc1NC(=O)Cn1nc(-c3ccc4c(c3)OCCO4)ccc1=O)OCCO2	1.3	55*	0.4	0.6	39

Screening results from PubChem.
